Screens (PubChem)
697 NFkB inh = inhibitors of the PMA/ionomycin-induced NF-kB reporter in 697 B cells | 697 B-cell NF-kB luciferase reporter, 16 h | inhibition, % at 4 µM | actives 0.33% (n = 330,000); in the data active = inhibition above about 35%
SMARCA2 act = increases SMARCA2 function in MMTV reporter cells | MG213 cells, MMTV-luciferase reporter, dexamethasone, overnight | activation, % at 9.1 µM | actives 1% (n = 370,000); in the data active = activation above about 7.8%;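 note: 0% = vehicle wells and 100% = reference activator wells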
Jurkat NFkB inh = lowers PMA/ionomycin-induced NF-kB signal in Jurkat cells; PMA/ionomycin-induced NF-kB luciferase reporter, luminescence; inhibition, % at 4 µM; actives 0.53% (n = 330,000); in the data active = inhibition above about 50%
esBAF inh = SWI/SNF esBAF complex inhibition; mouse ES cells, Bmi1-luciferase knock-in reporter, 24 h; 100% = twice the neutral-well signal; actives 2% (n = 350,000); reporter increase, % at 12.5 µM; in the data active = activation above about 40%;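 note: 0% = median of the plate's neutral control wells and 100% = double that signal; a rise in the Bmi1 reporter signal indicates esBAF inhibition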
Gli-Sufu block = antagonists of Gli-Sufu signaling; inhibition, % at 5 µM; actives 0.74% (n = 340,000); Sufu-KO-LIGHT fibroblasts, Gli luciferase reporter luminescence;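 active = inhibition above about 55%, limit read from the data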;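 note: 0% = DMSO-treated cells and 100% = wells with medium but no cells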
Jurkat NFkB conf = lowers PMA/ionomycin-induced NF-kB signal in Jurkat cells. shares compounds with Jurkat NFkB inh. Jurkat NF-kB luciferase, 16 h. inhibition, % at 4 µM. actives 27% (n = 2,700);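 active = inhibition reaching about 45% at 4 µM in either replicate, limit read from the data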;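 note: plate controls were PMA/ionomycin stimulated DMSO wells for no effect and unstimulated DMSO wells for full effect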
Starred values were filed as active, the others as inactive; ? = inconclusive; . = no result given. A selection: hits, their analogues and other compounds. The true share with any hit is near 3.3%.

SMILES	697 NFkB inh	SMARCA2 act	Jurkat NFkB inh	esBAF inh	Gli-Sufu block	Jurkat NFkB conf
COCC(=O)Nc1ccc2c(c1)C(=O)N(C)[C@H]1CC[C@H](CC(=O)Nc3ccc(F)cc3)O[C@@H]1CO2	.	.	.	5.7	.	.
O=[N+]([O-])c1nn(-c2ccc3c(c2)OCCO3)n(O)c1=Nc1ccccc1	9.4	-10.8	71.2*	.	.	88.6*
COc1ccccc1N1CCN(C(=O)C2c3ccccc3Oc3ccccc32)CC1	-29.3	-0.8	55.2*	-1.1	5.5	44.5
COc1cc2sc3ccc(C#Cc4ccccn4)cc3c(=O)c2cc1OC	-17.5	2.2	-1.4	10.9	-5.6	.
CN(C)CCCNC(=O)C[C@H]1CC[C@H]2[C@@H](COC[C@H](O)CN2S(=O)(=O)c2ccc(F)cc2)O1	.	.	.	-3.3	.	.
O=C(CCN1C(=O)/C(=C/c2ccccc2Cl)SC1=S)Nc1cccnc1	9.2	-1.5	3.9	-0.3	5.7	.
COc1cc(C2=NOC(C(=O)NCc3ccco3)C2)cc(OC)c1OC (stereo not given)	-9.3	3.2	65.5*	.	-1.2	5.7
CCc1ccc(-c2cc(C)no2)cc1S(=O)(=O)N1CCN(c2ccccc2F)CC1	-19.3	-1.7	31.3	-7.2	7.2	.
O=C(N/N=C/c1ccc(Cl)cc1)c1cc(-c2cccnc2)nc2ccccc12	-41.8	-4.3	65.6*	.	-18.3	14.8
COc1cc(NCCCCCCCN)c2ncccc2c1	-44.3	.	93.3*	-7.6	-14.8	60.3*
CC(C)Cc1cc(C(=O)Nc2cc(Cl)ccc2Cl)no1	-2.5	-2.0	-5.0	10.7	21.0	.
Cc1cc(C)c(S(=O)(=O)Nc2ccc3c4c(cccc24)CC3)c(C)c1	-68.5	-2.2	58.1*	-19.6	50.0	44.9
CCCC(=O)Nc1ccc2c(c1)C(=O)N(C)C[C@H](OC)[C@@H](C)CN(CC1CCOCC1)[C@@H](C)CO2	.	.	.	2.0	.	.
CC(=O)c1ccc(Nc2ccc(-c3ccccc3F)nn2)cc1	-181.7	-2.6	-160.8	?	-167.3	-120.7
COc1ccc(C2=NOC(C(=O)NCc3cccs3)C2)cc1OC (stereo not given)	-98.8	0.2	50.2*	.	-2.7	43.8
O=C(CCNc1cccc(F)c1)c1cc2ccccc2o1	-7.0	-1.4	-4.6	.	-11.4	.
CCCNC(=O)N[C@@H]1C=C[C@@H](CC(=O)NCCc2ccccc2)O[C@@H]1CO	.	.	.	4.9	.	.
CCOC(=O)N1CCC(NC(=O)c2ccc3c(c2)N=C(C)c2c(C)ccc(C)c2S3)CC1	-42.4	-1.1	64.6*	-26.3	43.9	55.8*
CCOc1ccc(CCNC(=O)CSc2cc(=O)n(C)c3cc(Cl)ccc23)cc1OCC	-47.1	-0.8	0.3	1.9	-7.1	.
COCC(=O)N1[C@@H]2c3ccc(-c4cccnc4)c(=O)n3C[C@@H]2[C@@H](CO)[C@@H]1C(=O)Nc1ccccc1	.	.	.	-1.4	.	.
O=C1N(c2ccccc2)C[C@@H]2C[C@@H](c3cc4ccccc4o3)N3CCC[C@@]123	-40.2	-10.4	71.5*	.	76.0*	-8.0
COc1ccc(NC(=O)Nc2ccc3c(c2)C(=O)N([C@H](C)CO)C[C@@H](C)[C@@H](CN(C)Cc2ccc(Oc4ccccc4)cc2)O3)cc1	.	.	.	-5.8	.	.
COc1cc(OC)cc(C(=O)Nc2ccc(N3CCN(C(=O)c4cccs4)CC3)cc2)c1	-62.9	-3.5	63.8*	-25.2	6.2	19.9
CCc1nnc(NC(=O)c2sc3nc4c(cc3c2N)CCCCC4)s1	-136.1	5.8	-62.7	.	14.5	.
Cc1ccccc1NC(=O)Cn1nnc(C(=O)NCc2ccco2)c1N	-18.6	0.7	41.3	-6.9	1.4	.
SMILES	697 NFkB inh	SMARCA2 act	Jurkat NFkB inh	esBAF inh	Gli-Sufu block	Jurkat NFkB conf
COc1cccc(-c2nnc(-c3ccc4ccccc4c3)o2)c1	.	2.9	.	.	-87.2	.
C[C@@H]1CN([C@H](C)CO)C(=O)c2ccccc2-c2ccccc2CO[C@@H]1CN(C)S(=O)(=O)c1ccccc1C#N	.	.	.	-0.8	.	.
COc1cc(OC)c(C2=NOC(C(=O)NCc3cccs3)C2)cc1Cl (stereo not given)	-16.5	-0.3	53.5*	.	11.2	21.8
Cc1cccn2cc(-c3cc4ccccc4oc3=O)nc12	-204.9	1.2	-152.3	-43.3	-75.0	-81.2
Cc1cnc(NC(=O)c2ccc3c(c2)OCCO3)s1	-30.2	-3.3	69.8*	-8.7	9.6	76.8*
CC(C)NC(=O)N(C)C[C@H]1Oc2c(NS(=O)(=O)c3cn(C)cn3)cccc2C(=O)N([C@@H](C)CO)C[C@H]1C	.	.	.	0.4	.	.
Cc1noc(C)c1COc1ccccc1C(=O)NNC(=O)c1ccccc1F	14.1	-0.8	-1.5	8.1	-0.9	.
[O-][n+]1onc2c1CCc1c-2nn(-c2ccccc2Cl)[n+]1[O-]	-12.3	-2.4	58.9*	.	1.8	12.0
CN1CCN(CC(=O)Nc2nc3ccccc3s2)CC1	4.1	0.9	-12.5	6.7	-10.4	.
Cc1ccc(N=C/C(C(=O)C(F)(F)F)=C(\O)c2ccco2)cc1Cl	-185.5	3.5	-183.5	.	-83.5	-7.8
Cc1noc(C)c1COc1cccc(C(=O)Nc2ccc(Br)cc2F)c1	-47.5	-0.1	61.3*	2.1	-17.1	34.6
COc1ccccc1NC(=O)/C(C#N)=C/C=C/c1ccco1	0.0	4.2	58.9*	8.1	9.6	-6.8
COc1ccc(S(=O)(=O)Nc2ccc3c(c2)C(=O)N([C@@H](C)CO)C[C@@H](C)[C@@H](CN(C)C(=O)Nc2cccc4ccccc24)OCCCC[C@H](C)O3)cc1	.	.	.	3.0	.	.
O=C(NCC[C@H]1CC[C@H](NC(=O)C2CCCC2)[C@@H](CO)O1)c1cc(Cl)cc(Cl)c1	.	.	.	7.3	.	.
NC(=O)c1ccc(N2CCN(c3ccccc3O)CC2)c([N+](=O)[O-])c1	-23.0	1.2	0.8	6.8	25.8	.
CCN(CC)c1ccc(/C=N/Nc2ccc(C)cc2)c(O)c1	.	1.0	.	10.3	11.9	.
O=[N+]([O-])c1ccc2oc(-c3ccccc3)nc2c1	-101.7	0.6	-88.5	.	-105.3	.
Cc1cc(-c2ccncc2)n2ncc(-c3ccccc3)c2n1	.	6.2	.	16.8	.	.
CCN(CC)c1ccc2c(c1)OC(N)=C(C#N)C2c1cccnc1 (stereo not given)	30.9	-0.5	56.4*	.	62.3*	6.1
CCCNC(=O)C[C@@H]1CC[C@H]2[C@H](COc3ccc(NC(=O)c4cccc(Cl)c4)cc3C(=O)N2C)O1	.	.	.	5.2	.	.
C[C@@H]1CN([C@H](C)CO)C(=O)c2cc(NC(=O)Cc3cn(C)c4ccccc34)ccc2O[C@@H]1CN(C)C(=O)Nc1ccc(F)cc1	.	.	.	2.1	.	.
Cc1ccc(S(=O)(=O)Nc2ccc3c4c(cccc24)CC3)c(C)c1	-24.8	-3.0	50.1*	-1.7	0.4	28.1
CCOc1ccccc1Oc1coc2cc(OCC(=O)O)ccc2c1=O	-4.0	-0.1	-2.2	-0.7	0.1	.
CC(C)c1ccc(/C=N/Nc2ccc(C(=O)O)cc2)cc1	-233.4	-3.8	55.4*	.	-43.1	46.5
CS(=O)(=O)Nc1ccc2c(c1)[C@@H]1C[C@@H](CC(=O)NCc3ccccc3F)O[C@@H](CO)[C@@H]1O2	.	.	.	5.3	.	.
